# Source: PubChem BioAssay (NCATS)
# Records with an inconclusive call do not appear. Activity calls are given as the source filed them. Calls come from the whole dose curve; as a rule, active = well fitted inhibition curve with a large enough effect; inconclusive = small, poorly fitted or top-dose-only effect; inactive = flat fitted curve, though single readings scatter.
# Molecular target: Calcium and integrin-binding protein 1 (Homo sapiens) (UniProt Q99828)
# Test: Primary qHTS for Identification of Calcium Integrin Binding Protein 1 (CIB1) Competitor (AID 1508620); note: top concentration of the series differs between compounds
# Conditions: CIB1-GST / FITC-alphaIIb peptide fluorescence polarization; series mostly up to 57.7 µM; activity change, negative = inhibition: at the top concentration
# Procedure, shortened: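 Fluorescence polarization competition: GST-tagged CIB1 (1 uM final) preincubated with compound 15 min at room temperature, then FITC-labelled alphaIIb peptide (100 nM final) added. After 15 min at room temperature, polarization read at Ex 480/Em 540.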
# % is set by controls: 0 for no effect and ±100 for the full control effect.
# Sequence of Calcium and integrin-binding protein 1 (Homo sapiens) (Q99828 whole entry, looked up): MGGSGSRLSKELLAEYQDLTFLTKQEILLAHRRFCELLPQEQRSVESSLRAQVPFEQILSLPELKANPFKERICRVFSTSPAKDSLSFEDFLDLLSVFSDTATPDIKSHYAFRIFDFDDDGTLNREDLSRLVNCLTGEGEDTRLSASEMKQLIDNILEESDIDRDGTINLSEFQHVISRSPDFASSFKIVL
SMILES,"activity change, negative = inhibition",Potency
CC1CCC2C(C)(C)C(O)CCC2(C)C12Cc1c(O)cc3c(c1O2)CN(C(CCC(N)=O)C(=O)O)C3=O (centres undefined),2.35% (inactive),–
N[C@H]1C[C@H]1c1ccc(-c2cccc(O)c2)cc1,–,inactive
COc1ccc2c(c1)OC[C@]1(O)c3cc4c(cc3O[C@H]21)OCO4,-0.915% (inactive),–
O=C(O[C@H]1[C@@H]2C[C@@H]3OC[C@@](O)([C@H]2[C@H](O[C@@H]2O[C@H](CO)[C@@H](O)[C@H](O)[C@H]2O)O3)[C@@H]1O)c1ccccc1,-2.11% (inactive),–
CC1(CO)CC2C(O)C(=O)C3(CO)CC3(C)C2C1 (centres undefined),2.61% [at 114 µM] (inactive),–
CC(C)C1=CC2=CCC3[C@](C)(CCC[C@@]3(C)C(=O)O)C2CC1O (some centres undefined),1.9% (inactive),–
CCCCCCc1cccc(NC(=O)[C@H](N)CCP(=O)(O)O)c1,3.77% [at 30.2 µM] (inactive),–
CN1C(=O)c2ccccc2NC(=O)[C@]12O[C@@H]2c1cccc(O)c1,-7.54% [at 114 µM] (inactive),–
CC1(CO)CC[C@]2(C(=O)O[C@@H]3O[C@H](CO)[C@@H](O)[C@H](O)[C@H]3O)CC[C@]3(C)C(=CCC4[C@@]5(C)C[C@H](O)[C@H](O[C@@H]6OC[C@@H](O)[C@H](O)[C@H]6O)[C@@](C)(CO)C5CC[C@]43C)C2C1 (some centres undefined),5.66% [at 30.2 µM] (inactive),–
COC(=O)C1=C[C@@H](O)[C@@H](O)[C@H](O[C@@H]2O[C@H](COC(=O)/C=C/c3ccccc3)[C@@H](O)[C@H](O)[C@H]2O)C1,-16.7% (inactive),–
Cc1cc(N2CCCCC2)nc2ccccc12,-1.75% [at 114 µM] (inactive),–
C[C@@H]1O[C@@H](O[C@H]2[C@H](OC(=O)C34CCC5(C)C(=CCC6C7(C)CC(O)C(O[C@@H]8O[C@H](C(=O)O)[C@@H](O)[C@H](O)[C@H]8O)C(C)(C(=O)O)C7CCC65C)C3CC(C)(C)CC4O)O[C@H](C)[C@@H](O)[C@@H]2O)[C@H](O)[C@@H](O[C@@H]2OC[C@](O)(CO)[C@H]2O[C@@H]2O[C@H](CO)[C@@H](O)[C@H](O)[C@H]2O)[C@H]1O (some centres undefined),-1.08% [at 12.4 µM] (inactive),–
CC1(C)CC[C@]2(C(=O)O)CC[C@]3(C)C(=CCC4[C@@]5(C)CC[C@H](O[C@@H]6O[C@H](C(=O)O)[C@@H](O)[C@H](O)[C@H]6O)C(C)(CO)C5CC[C@]43C)C2C1 (some centres undefined),-5.54% [at 30.2 µM] (inactive),–
OCCc1ccc(O[C@@H]2O[C@H](CO)[C@@H](O)[C@H](O)[C@H]2O)c(O)c1,1.65% (inactive),–
CC(=O)O[C@H]1C[C@@H]2[C@]3(CC[C@]4(C)[C@@H](C5(C)CCC(C(C)(C)O)O5)[C@@H](O)C[C@@]24C)C[C@@]32CC[C@H](O[C@@H]3OC[C@@H](O)[C@H](O)[C@H]3O)C(C)(C)[C@H]12 (some centres undefined),0.913% [at 30.2 µM] (inactive),–
CC(C)(O)C1=CCC23COC(C2)C(O)(C(=O)O)CCC13 (centres undefined),-3.41% [at 114 µM] (inactive),–
Cc1ccc2c(c1)C=Cc1cc(C)ccc1C2c1cn(Cc2ccc(C(=O)Nc3nn[nH]n3)o2)c(=O)[nH]c1=S,-13% [at 114 µM] (inactive),–
COc1ccccc1[C@@H]1C2=C(CC(C)(C)CC2=O)Nc2n[nH]c(C(F)(F)F)c21,-2.11% [at 114 µM] (inactive),–
CCN(c1cc(C#CCN2CCOCC2)cc(C(=O)NCc2c(C)cc(C)[nH]c2=O)c1C)C1CCC(N(C)CCOC)CC1 (centres undefined),–,inactive
CC1(C)C[C@H]2C3=CCC4[C@@]5(C)CC[C@H](O[C@H]6O[C@H](C(=O)O)[C@@H](O)[C@H](O)[C@H]6O[C@H]6O[C@H](CO)[C@@H](O)[C@H](O)[C@H]6O[C@@H]6O[C@H](CO)[C@@H](O)[C@H](O)[C@H]6O)[C@](C)(CO)C5CC[C@@]4(C)[C@]3(C)CC[C@@]2(C)[C@H](O[C@@H]2OC[C@H](O)[C@H](OC3O[C@H](CO)[C@@H](O)[C@H](O)[C@H]3O)[C@H]2O)[C@@H]1O (some centres undefined),-7.85% [at 12.4 µM] (inactive),–
CC(C)CC(=O)n1cc(C(N)=O)c(=O)cc1C(O)c1ccccc1 (centres undefined),-13% (inactive),–
Oc1ccc([C@H]2COc3cc(O)ccc3C2)cc1,-0.443% [at 114 µM] (inactive),–
CC(=O)O[C@@H]1[C@H](O[C@@H]2OC[C@](O)(CO)[C@H]2O)[C@@H](O[C@@H]2O[C@@H](C)[C@H](O)[C@@H](O)[C@H]2O)[C@H](OC(=O)[C@]23CCC(C)(C)C[C@H]2C2=CCC4[C@@]5(C)C[C@H](O)[C@H](O[C@@H]6O[C@H](C(=O)O)[C@@H](O)[C@H](O)[C@H]6O)[C@@](C)(C(=O)O)C5CC[C@@]4(C)[C@]2(C)CC3)O[C@@H]1C (some centres undefined),-1.72% [at 30.2 µM] (inactive),–
CCC(C)(O)C(O)C(=O)OCc1ccc(O[C@@H]2O[C@H](CO)[C@@H](O)[C@H](O)[C@H]2O)cc1 (some centres undefined),3.7% (inactive),–
